# Reference: article PMC7862700, “An all-to-all approach to the identification of sequence-specific readers for epigenetic DNA modifications on cytosine”
# Columns and labels:
# Assay in all cases: DAPPL (digital affinity profiling via proximity ligation, sequencing); 10 mM Tris-HCl pH 7.5, 50 mM NaCl, 1 mM DTT, 4% glycerol, room temperature, 30 min; GST-TFs on glutathione beads, 16-mer random dsDNA library, 0.1% formaldehyde crosslink after washing; high values mean tight binding
# Conditions in all cases: protein: recombinant; tags: N-terminal GST; dsDNA, one strand shown
# FLI1 = target: T1, FLI1 (Homo sapiens, UniProt Q01543 1-452)
# T1 sequence: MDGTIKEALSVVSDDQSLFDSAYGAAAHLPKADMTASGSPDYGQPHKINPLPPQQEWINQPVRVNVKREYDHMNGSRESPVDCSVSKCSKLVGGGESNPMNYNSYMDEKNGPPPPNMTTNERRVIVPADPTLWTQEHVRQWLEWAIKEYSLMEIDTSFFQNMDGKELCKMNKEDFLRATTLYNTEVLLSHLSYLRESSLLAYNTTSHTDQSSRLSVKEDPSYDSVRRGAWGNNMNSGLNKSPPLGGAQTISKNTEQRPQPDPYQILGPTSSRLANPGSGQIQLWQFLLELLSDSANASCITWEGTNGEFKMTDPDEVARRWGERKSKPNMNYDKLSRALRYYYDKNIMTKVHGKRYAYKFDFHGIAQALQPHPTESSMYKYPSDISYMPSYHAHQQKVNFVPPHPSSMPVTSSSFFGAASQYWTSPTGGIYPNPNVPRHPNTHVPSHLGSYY
# In short: (§1)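 In yeast, human transcription factors were expressed with a GST fusion, then pulled down on glutathione beads and given DNA barcodes. Pooled with a tag-only sample, they were exposed to 200 nmole of a 16-mer random double-stranded DNA library (Tris/NaCl/DTT/glycerol buffer, room temperature, 30 min), washed, crosslinked with 0.1% formaldehyde, proximity-ligated using BsaI/T4 ligase for 1 h at 37 °C, PCR-amplified and read on an Illumina NextSeq500. Each hexamer's frequency of reads for a factor, divided by the matching frequency for the tag-only sample, gives the binding signal.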
# ELK1 = target: T2, ELK1 (Homo sapiens, UniProt P19419 1-428)
# T2 sequence: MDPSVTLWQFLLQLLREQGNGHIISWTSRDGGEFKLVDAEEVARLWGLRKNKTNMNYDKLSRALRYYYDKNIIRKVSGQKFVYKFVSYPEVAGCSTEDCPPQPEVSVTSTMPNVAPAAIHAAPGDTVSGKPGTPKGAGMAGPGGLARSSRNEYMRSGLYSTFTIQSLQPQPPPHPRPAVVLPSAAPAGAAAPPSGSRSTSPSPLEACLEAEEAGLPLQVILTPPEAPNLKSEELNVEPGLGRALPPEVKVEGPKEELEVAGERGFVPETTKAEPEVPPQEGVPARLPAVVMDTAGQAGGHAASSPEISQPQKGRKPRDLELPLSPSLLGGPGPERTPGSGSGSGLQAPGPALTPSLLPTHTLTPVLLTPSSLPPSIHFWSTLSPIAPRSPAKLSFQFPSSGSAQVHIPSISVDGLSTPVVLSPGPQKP
# In short: as §1
# GABPA = target: T3, GABPA (Homo sapiens, UniProt Q06546 1-454)
# T3 sequence: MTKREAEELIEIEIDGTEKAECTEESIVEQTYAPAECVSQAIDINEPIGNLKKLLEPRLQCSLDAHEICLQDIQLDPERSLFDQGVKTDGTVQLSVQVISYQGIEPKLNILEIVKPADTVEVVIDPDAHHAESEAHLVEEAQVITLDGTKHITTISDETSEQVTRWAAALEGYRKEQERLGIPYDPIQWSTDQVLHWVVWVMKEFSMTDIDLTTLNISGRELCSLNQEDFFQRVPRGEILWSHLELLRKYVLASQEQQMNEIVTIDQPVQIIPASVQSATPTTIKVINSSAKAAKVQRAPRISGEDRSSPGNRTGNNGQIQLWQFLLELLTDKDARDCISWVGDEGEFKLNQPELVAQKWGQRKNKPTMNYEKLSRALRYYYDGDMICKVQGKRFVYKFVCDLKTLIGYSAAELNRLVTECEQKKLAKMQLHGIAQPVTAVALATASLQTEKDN
# In short: as §1
# ERG = target: T4, ERG (Homo sapiens, UniProt P11308 1-479)
# T4 sequence: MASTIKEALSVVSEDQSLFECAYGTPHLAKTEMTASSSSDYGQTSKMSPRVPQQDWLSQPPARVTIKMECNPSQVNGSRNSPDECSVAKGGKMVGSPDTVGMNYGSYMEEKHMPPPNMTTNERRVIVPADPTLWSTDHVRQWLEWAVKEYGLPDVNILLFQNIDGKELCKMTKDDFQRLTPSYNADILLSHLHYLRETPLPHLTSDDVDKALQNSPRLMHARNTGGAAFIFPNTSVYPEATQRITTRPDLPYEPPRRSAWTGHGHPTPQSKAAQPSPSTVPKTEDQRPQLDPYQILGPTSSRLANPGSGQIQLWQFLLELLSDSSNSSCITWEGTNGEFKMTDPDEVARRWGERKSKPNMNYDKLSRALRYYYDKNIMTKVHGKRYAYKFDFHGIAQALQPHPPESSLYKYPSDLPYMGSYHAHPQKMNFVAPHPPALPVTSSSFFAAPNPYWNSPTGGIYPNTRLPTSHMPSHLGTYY
# In short: as §1
# ELF1 = ELF1 (Homo sapiens, UniProt P32519 1-619)
# ELF1, sequence (P32519 whole entry): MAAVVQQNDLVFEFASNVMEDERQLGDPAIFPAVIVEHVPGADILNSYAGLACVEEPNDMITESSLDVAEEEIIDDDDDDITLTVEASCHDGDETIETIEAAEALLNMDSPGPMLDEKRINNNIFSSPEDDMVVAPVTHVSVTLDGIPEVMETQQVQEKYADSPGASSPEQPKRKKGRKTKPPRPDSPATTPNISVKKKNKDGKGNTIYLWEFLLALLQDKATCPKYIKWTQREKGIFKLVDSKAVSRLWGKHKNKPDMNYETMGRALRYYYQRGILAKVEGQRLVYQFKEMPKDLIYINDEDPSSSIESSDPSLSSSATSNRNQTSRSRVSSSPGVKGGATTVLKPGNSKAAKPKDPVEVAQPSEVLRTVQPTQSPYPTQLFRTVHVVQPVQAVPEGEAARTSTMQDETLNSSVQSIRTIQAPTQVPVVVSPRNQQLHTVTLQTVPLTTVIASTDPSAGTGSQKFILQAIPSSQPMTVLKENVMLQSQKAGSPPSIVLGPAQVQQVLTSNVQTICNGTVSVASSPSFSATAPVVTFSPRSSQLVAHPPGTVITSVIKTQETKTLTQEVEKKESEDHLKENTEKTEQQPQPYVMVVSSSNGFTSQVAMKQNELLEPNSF
# In short: as §1
# EHF = target: T5, EHF (Homo sapiens, UniProt Q9NZC4 1-300)
# T5 sequence: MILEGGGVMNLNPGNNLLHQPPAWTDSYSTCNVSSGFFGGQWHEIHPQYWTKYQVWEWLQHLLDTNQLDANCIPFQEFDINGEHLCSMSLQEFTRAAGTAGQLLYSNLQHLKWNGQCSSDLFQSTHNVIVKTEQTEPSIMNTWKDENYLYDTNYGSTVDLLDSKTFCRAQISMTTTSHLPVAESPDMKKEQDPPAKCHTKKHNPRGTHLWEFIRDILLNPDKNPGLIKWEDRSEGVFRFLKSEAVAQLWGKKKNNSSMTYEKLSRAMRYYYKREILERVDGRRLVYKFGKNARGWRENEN
# In short: as §1
# SPI1 = SPI1 (Homo sapiens, UniProt P17947 1-270)
# In short: as §1
# SPIB = SPIB (Homo sapiens, UniProt Q01892 1-262)
# SPIB, sequence (Q01892 whole entry): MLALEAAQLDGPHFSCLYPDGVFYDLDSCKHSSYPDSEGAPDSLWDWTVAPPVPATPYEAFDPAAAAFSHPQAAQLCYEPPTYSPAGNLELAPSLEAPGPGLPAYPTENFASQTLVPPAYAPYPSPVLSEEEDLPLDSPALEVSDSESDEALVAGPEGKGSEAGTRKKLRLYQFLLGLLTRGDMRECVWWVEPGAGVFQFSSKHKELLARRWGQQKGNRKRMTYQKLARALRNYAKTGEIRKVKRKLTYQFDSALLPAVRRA
# In short: as §1
# ELK3 = target: T6, ELK3 (Homo sapiens, UniProt P41970 1-407)
# T6 sequence: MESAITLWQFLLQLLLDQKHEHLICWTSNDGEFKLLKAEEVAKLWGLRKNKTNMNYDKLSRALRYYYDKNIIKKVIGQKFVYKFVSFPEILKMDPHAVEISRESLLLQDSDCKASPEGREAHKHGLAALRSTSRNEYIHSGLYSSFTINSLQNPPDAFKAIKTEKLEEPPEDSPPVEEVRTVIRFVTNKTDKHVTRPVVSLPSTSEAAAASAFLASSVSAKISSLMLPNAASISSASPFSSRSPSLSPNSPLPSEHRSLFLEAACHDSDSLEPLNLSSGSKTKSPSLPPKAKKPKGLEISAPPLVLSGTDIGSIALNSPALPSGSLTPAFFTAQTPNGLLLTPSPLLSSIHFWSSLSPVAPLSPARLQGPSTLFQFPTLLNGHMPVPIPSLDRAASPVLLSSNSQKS
# In short: as §1
sequence,measurement,setting,value
CTCGCC,binding signal,FLI1,"1.16 fold enrichment (6-mer frequency, TF over GST control)"
same,binding signal,ELK1,"1.38 fold enrichment (6-mer frequency, TF over GST control)"
same,binding signal,GABPA,"1.26 fold enrichment (6-mer frequency, TF over GST control)"
same,binding signal,ERG,"1.21 fold enrichment (6-mer frequency, TF over GST control)"
same,binding signal,ELF1,"1.25 fold enrichment (6-mer frequency, TF over GST control)"
same,binding signal,EHF,"1.19 fold enrichment (6-mer frequency, TF over GST control)"
same,binding signal,SPI1,"1.17 fold enrichment (6-mer frequency, TF over GST control)"
same,binding signal,SPIB,"1.24 fold enrichment (6-mer frequency, TF over GST control)"
same,binding signal,ELK3,"1.25 fold enrichment (6-mer frequency, TF over GST control)"
